Experimental data as given in PubChem BioAssay AID1712 (National Center for Advancing Translational Sciences (NCATS), 2009).
Records with an inconclusive call do not appear. The call rests on the fitted dose curve; in most records, active means well fitted curve in the direction sought with a large enough effect; inconclusive means small, poorly fitted or top-dose-only effect, or effect the other way, or another doubt; inactive means no such curve, though single readings can be large or run the other way.

target: Amyloid-beta precursor protein (Homo sapiens) (UniProt P05067); test: Assay for Inhibitors of the fibrillization of the Beta-Amyloid Protein Fragment, A-beta 1-42; details: A-beta 1-42 fibrillization, ThT fluorescence, 4 h; series mostly up to 80 µM; activity, positive = inhibition: at the top concentration
Text: NIH Molecular Libraries Probe Production Network [MLPCN] NIH Chemical Genomics Center [NCGC] MLPCN Grant: X01 MH083262-01 Assay Provider: Carlo Ballatore, University of Pennsylvania NCGC Assay Overview: The microtubule-associated protein tau is an abundant protein in the axons of neurons that stabilizes microtubules. With its ability to modulate microtubule dynamics, tau contributes directly or indirectly, to key structural and regulatory cellular functions. Particularly important is the influence tau exerts on axonal transport, which allows signaling molecules, trophic factors and other essential cellular constituents to travel along the axons. Under pathological conditions, tau becomes sequestered into insoluble aggregates called neurofibrillary tangles. This phenomenon is believed to have pathological consequences by promoting axonal transport deficits that ultimately lead to synaptic dysfunction and neuronal loss. Beta-amyloid protein undergoes a similar type of aggregation as tau and is implicated in the pathology of Alzheimer's disease. To examine the selectivity of tau fibrillization inhibitors, compounds were tested in an in vitro assay for fibrillization of the beta-amyloid fragment, A-beta 1-42. Crystal, A. S., Giasson, B. I., Crowe, A., Kung, M. P., Zhuang, Z. P., Trojanowski, J. Q., and Lee, V. M. Y. (2003) Journal of Neurochemistry 86, 1359-1368.
NCGC Assay Protocol Summary: Synthetic A-beta 1-42 aliquots were reconstituted to 2 mg/ml in DMSO and then diluted to 15 uM in 25 mM Tris, pH 7.0 buffer to which test compound was added at 50 uM final concentration, or at several concentrations ranging from 0.16-40 uM. The reaction mixtures were dispensed at 25 ul/well into a 384-well plate and then incubated at 37 C for 4 hrs. Upon completion of the reaction, 25 ul of 25 uM ThT was added to each well followed by ThT fluorescence readings as described above for K18PL.

Chain of Amyloid-beta precursor protein (Homo sapiens) (P05067 whole entry, looked up, the tested form may be a part): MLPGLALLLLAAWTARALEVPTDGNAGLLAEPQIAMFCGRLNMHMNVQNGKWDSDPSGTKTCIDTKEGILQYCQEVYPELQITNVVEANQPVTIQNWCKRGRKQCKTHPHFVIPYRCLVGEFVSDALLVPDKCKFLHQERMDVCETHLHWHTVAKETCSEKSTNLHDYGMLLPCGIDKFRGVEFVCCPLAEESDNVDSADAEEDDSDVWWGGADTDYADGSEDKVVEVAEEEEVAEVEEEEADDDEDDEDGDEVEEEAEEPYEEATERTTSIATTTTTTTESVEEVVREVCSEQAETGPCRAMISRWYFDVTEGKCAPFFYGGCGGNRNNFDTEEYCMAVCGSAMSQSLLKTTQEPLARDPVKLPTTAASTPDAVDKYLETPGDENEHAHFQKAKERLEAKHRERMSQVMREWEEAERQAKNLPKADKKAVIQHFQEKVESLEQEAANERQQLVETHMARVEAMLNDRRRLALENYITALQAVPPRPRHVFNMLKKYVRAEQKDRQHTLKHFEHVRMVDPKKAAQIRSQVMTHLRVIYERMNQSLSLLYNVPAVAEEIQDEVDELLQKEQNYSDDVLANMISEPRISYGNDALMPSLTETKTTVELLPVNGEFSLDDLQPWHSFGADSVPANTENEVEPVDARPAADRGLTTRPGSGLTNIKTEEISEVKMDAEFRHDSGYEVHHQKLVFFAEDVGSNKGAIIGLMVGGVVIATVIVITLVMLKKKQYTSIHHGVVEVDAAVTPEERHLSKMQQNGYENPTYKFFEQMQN

activity, positive = inhibition, inactive:
CCOC(=O)c1nn(-c2ccccc2F)c(=O)c2c(N)scc12 5.98%
O=S(=O)(c1ccc2c(c1)OCCO2)N1CCN(c2nc(-c3ccccc3)nc3ccccc23)CC1 -8.26%
Cc1ccc(S(=O)(=O)N2CCN(c3nc(-c4ccccc4)nc4ccccc34)CC2)cc1 -11.6%
NC(=O)c1nn(-c2ccccc2)c(=O)c2c(N)scc12 -7.43%
COc1ccc(-n2nc(C(=O)O)c3csc(N)c3c2=O)cc1 7.71%
Nc1scc2c(CO)nn(-c3ccccc3)c(=O)c12 -12.8%
Nc1scc2c(C(=O)N3CCOCC3)nn(-c3ccccc3)c(=O)c12 5.25%
CCOC(=O)c1nn(-c2ccc(C)c(C)c2)c(=O)c2c(N)scc12 -17.1%
CCOC(=O)c1ccc(-n2nc(C(=O)OCC)c3csc(N)c3c2=O)cc1 -0.14%
Nc1nn(-c2ccccc2)c(=O)c2c(N)scc12 -16.8%
COc1ccc(NC(=O)CSc2nnc(CCC(=O)Nc3ccc(C)c(Cl)c3)n2C)cc1 -21.2%
CCOC(=O)c1nn(-c2ccccc2)c(=O)c2c(N)scc12 2.97%
CC(=O)Nc1sc(C)c2cnn(-c3ccccc3)c(=O)c12 27.7%
